In all, about 69,000 compounds went through this assay and about 8,600 (12%) showed an effect of 50% or more. This is one part of a sample in which strong results are shown more often than they occur.
These compounds were tested on Plasmodium berghei (assay: Screen against P. berghei liver stage (PbLuc), transformed with Luciferase, at 10uM). Conditions: tested at 10 uM.
Format: functional, HepG2

| Compound | INHIBITION |
| --- | --- |
| CNc1snc(C)c1C(=O)N1CCCC(n2nc(C)cc2C)C1 (configuration not stated) | 32.8% |
| O=C(Cc1cccc(F)c1)N1CCCCC1c1ccn2ccnc2n1 (configuration not stated) | 9.1% |
| CC(=O)Nc1cccc2c1ccn2CC(=O)Nc1nc[nH]n1 | 21.5% |
| CCOc1cc(C(=O)N2CCOCC2)cc2occc12 | 36.6% |
| CCOC(=O)Cn1c(=O)[nH]c2cn(-c3ccccc3)c(=O)n21 | 7.3% |
| COc1ccc(OC2CCN(C(=O)[C@@H](N)Cc3c[nH]cn3)CC2)cc1 | 23.3% |
| CC(=O)c1cc(CN2C[C@@H](N(C)C)[C@H](C(C)C)C2)cs1 | 13.7% |
| Cc1nnc2ccc(N3CCC4(CCOC4)C3)nn12 (configuration not stated) | 9% |
| O=C(NC1CCN(c2ncccn2)CC1)c1cccc(-n2ccnc2)c1 | -2.94% |
| Cc1cc(CN2CC[C@H]3C[C@H](c4nc(C5CC5)cs4)O[C@@H]3C2)no1 | 74.7% |
| CO[C@H]1CN(C(=O)OC(C)(C)C)CC1NCc1ccco1 (some centres not stated) | 74% |
| Cc1nn(C)c(N(C)C)c1CNCCOc1ccc2c(c1)OCO2 | -20.893% |
| CCn1cnnc1CNC(=O)N1CCOC(c2ccccc2Cl)C1 (configuration not stated) | 17.5% |
| Cc1nccnc1C1CCN(C2CCCC2O)CC1 (configuration not stated) | -59.6% |
| CCOCC1CN(S(=O)(=O)c2cccc(C)c2)Cc2nccn2C1 (configuration not stated) | 13.1% |
| CCCN1CCC2(C1)c1ccccc1S(=O)(=O)N2C (configuration not stated) | 13.7% |
| Cc1nccn1CCC1CCCCN1C(=O)c1ccc(N(C)C)cc1 (configuration not stated) | 66.9% |
| O=C1NC(c2cccnc2)=NC12CCN(CCCc1ccccc1)CC2 | 58.7% |
| Cc1cc(N2CCN(C3CCSCC3)CC2)n2nc(C)c(C)c2n1 | 51.4% |
| Cc1cccc(N2CCC3(CCCN(C(=O)c4cccnc4)C3)C2)n1 (configuration not stated) | -19.1% |
| Cc1ccc(F)cc1S(=O)(=O)NCc1cccc(C(=O)N2CCCC2)c1 | -77.1% |
| Cc1cnccc1-n1nc(C(C)C)nc1CCc1cnccn1 | -3.12% |
| OCC1CCN(Cc2cc3c(cc2Br)OCCO3)CC1 | 34.5% |
| COc1cc2c(nn1)CCN(Cc1ncc(C(C)(C)C)o1)C2 | 18.9% |

| Compound | INHIBITION |
| --- | --- |
| CCN(CCOC)C(=O)c1ccc2c(c1)nc(N1CC[C@H](O)C1)n2C | 1.74% |
| COc1ccc(CNC(=O)Nc2ccc(S(=O)(=O)C(F)F)cc2)cc1 | 66.2% |
| CCN1CCC(CC(=O)NCCc2nc(C)cc(C)n2)CC1 | -26.1% |
| Cc1nn(-c2ccccc2)cc1C(=O)N1CCCC1c1cnn(C)c1 (configuration not stated) | 43.3% |
| O=C(c1ccc2c(c1)OCCCO2)N1CCCC(n2cccn2)C1 (configuration not stated) | 7.12% |
| CC1=C(C(=O)N2CCCC(Cn3cc(CO)nn3)C2)OCCO1 (configuration not stated) | 13% |
| CC(C)CCN1CCc2[nH]nc(C(=O)N3CC=CC3)c2C1 | 50.3% |
| Clc1cccc(C(NCc2ncc[nH]2)c2ccccn2)c1 (configuration not stated) | 83.2% |
| O=C(c1cccnc1)N1CCC2(CC1)CCN(Cc1ccccn1)C2=O | -20.1% |
| Cc1cc(C)nc(N2CCC(c3cncc(-n4ccnc4)n3)CC2)n1 | 66.4% |
| CN(C)C(=O)N1CC[C@]2(O)CCN(C(=O)c3ccc(C#N)nc3)C[C@@H]2C1 | 42.4% |
| CCN(c1ccsc1C(=O)N1CCC(C)CC1)S(=O)(=O)c1ccccc1 | -8% |
| Cc1nc2ccccc2c(=O)n1CCC(=O)N1CCCC1 | 17.36% |
| CN(CCCc1cnn(C)c1)Cc1cc2n(n1)CCCN(C)C2 | 65.7% |
| COCCN1CCO[C@@H]2CN(C(=O)Cc3ccccc3)CC[C@@H]2C1 | 18.5% |
| CCCNC(=O)C1CCN(CC(O)c2ccccc2)CC1 (configuration not stated) | 30% |
| Cn1nnc(NCc2ccc(OCc3ccc(Cl)cc3)cc2)n1 | -47.4% |
| CCCc1nc(CNC(=O)Cc2cc(C)no2)cs1 | 31.6% |
| COc1ccc2nc(C3CC3)cc(C(=O)NCC(=O)N(C)C)c2c1 | 13.9% |
| CCOCc1cncc2c1CCN(C(=O)c1cscn1)C2 | 62% |
| CCc1noc(CCCC(=O)Nc2cc(C(F)(F)F)c[nH]c2=O)n1 | 29.8% |
| COc1cccc(Nc2nc(C3CCCNC3)c3ccccn23)c1 (configuration not stated) | -23.425% |
| Cc1nc(CN2CCN(S(=O)(=O)N3CCCCC3)CC2)oc1C | 19.4% |
| O=C(NCc1ccc(CN2CCCC2)cc1)NCc1ccon1 | 20.4% |

| Compound | INHIBITION |
| --- | --- |
| Cc1c(Cl)c(C(=O)NN2CCOCC2)nn1C | 55.7% |
| COc1ccc(CCC(=O)N2CCNCC2C(=O)N2CCOCC2)cc1 (configuration not stated) | 30.3% |
| Cn1ccc(C(=O)N2C[C@@H]3CCN(c4cccnc4)C[C@@H]3C2)n1 | 32.1% |
| CC1CCCCN1CCNC(=O)c1scnc1Cl (configuration not stated) | 0.411% |
| Cc1csc(CN2CC[C@H]3C[C@@H](c4noc(C)n4)O[C@@H]3C2)n1 | 29% |
| CC(C)NC(=O)Cn1cc(-c2ccccc2)cn1 | -16.7% |
| Fc1ccc(-c2cnc(C3CCCN3)cn2)cc1 (configuration not stated) | 27% |
| CC(=O)N1CCC2(CC1)COCCN2CCN(C)C | -8.94% |
| Cc1ncsc1C(=O)N1CCCC1c1c(C)nn(C)c1C (configuration not stated) | 16.6% |
| CN(C)C(=O)COC1COC2(CCN(c3cnccn3)CC2)C1 (configuration not stated) | 21.6% |
| CC1CCCN(CCNC(=O)c2ccn(-c3ccccc3)n2)C1 (configuration not stated) | 29.4% |
| CCc1nc2ccccc2n1C(CC)C(=O)N(C)Cc1nc(C)c[nH]1 (configuration not stated) | 12.9% |
| Oc1cccc2ccc(CN3CCC4(CCNCC4)C3)nc12 | 15.9% |
| CN(C)CC1CN(Cc2ccc3c(c2)OCO3)Cc2nccn2C1 (configuration not stated) | 43.8% |
| CCN(C)c1ncnc2c1CCN(Cc1nccs1)CC2 | -37.8% |
| CCN(Cc1ccc2c(c1)OCO2)Cc1nc2c(cnn2C)c(=O)[nH]1 | -6.14% |
| Cc1cc(NC(=O)CCNC(C)(C)c2nc(C)c(C)s2)no1 | 53.8% |
| COc1cc(CNC(=O)c2c(C)noc2C)ccn1 | 32.15% |
| CS(=O)(=O)N1CCO[C@@H]2CN(C(=O)Cc3cccs3)CC[C@@H]2C1 | 16.8% |
| CN(Cc1cccnc1)Cc1cn2c(n1)CN(C1CCOCC1)CC2 | 4.57% |
| CNc1ncc(CN(C)c2nc(C)c3ccc(S(C)(=O)=O)cc3n2)cn1 | -9.54% |
| CCN(C(=O)CN1CCCC1c1c(C)nn(C)c1OC)C1CC1 (configuration not stated) | -23.3% |
| COCCN(Cc1ccccn1)C(=O)Nc1cccnc1-n1cccn1 | 9.4% |
| CCN1CCC(NC(=O)CN2CCCCC2Cn2cncn2)CC1 (configuration not stated) | -36.1% |

Reference: ChEMBL document CHEMBL4513216, “Probing the Open Global Health Chemical Diversity Library for Multistage-Active Starting Points for Next-Generation Antimalarials” (ACS Infect Dis, 2020)
